Screening data (PubChem BioAssay)
In the library only some 2.5% were active in any assay of this set; here they are far more common.
p53ts 32C tox: qHTS Screen for Compounds that Selectively Target Cancer Cells with p53 Mutations: Cytotoxicity of p53ts Cells at the Permissive Temperature. H1299-p53A138V at 32C, ATP luminescence viability, 24 h. Potency, µM (highest dose often 46.1 µM), for the others: at the highest dose activity change, negative = cytotoxicity, most hits filed as cytotoxic. hit rate 0.93% among 130,000. AID 924, 2007;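 also: 0% = DMSO and -100% = full killing by reference compound; nearly all actives have a fitted effect of over 55% in size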
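Viability by ATPlite luminescence after 24 h compound treatment (up to 46 uM) at the permissive 32C. Cells are H1299 carrying p53 A138V. Scale runs from DMSO basal to 100 uM tamoxifen as full kill; AC50 from Hill fits.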
p53ts 39C kill: qHTS Screen for Compounds that Selectively Target Cancer Cells with p53 Mutations: Cytotoxicity of p53ts Cells at the Nonpermissive Temperature; H1299-p53A138V viability at 39C, ATP luminescence, 24 h; Potency, µM (doses to about 46.1 µM), for inactives: at the highest dose activity change, negative = cell killing, usual class: cytotoxic; hit rate 1.5% among 130,000; also: nearly all actives have a fitted effect of over 55% in size
FLuc inh: qHTS Assay for Inhibitors of Firefly Luciferase; hit rate 2.2% among 72,000; purified firefly luciferase, luminescence, 8 min; Potency, µM (doses to about 57.1 µM), for the others: at the highest dose activity change, negative = inhibition, most hits filed as inhibitors; AID 411, 2009; also: nearly all actives have a fitted effect of over 40% in size
Target sequence (P08659 whole entry, looked up): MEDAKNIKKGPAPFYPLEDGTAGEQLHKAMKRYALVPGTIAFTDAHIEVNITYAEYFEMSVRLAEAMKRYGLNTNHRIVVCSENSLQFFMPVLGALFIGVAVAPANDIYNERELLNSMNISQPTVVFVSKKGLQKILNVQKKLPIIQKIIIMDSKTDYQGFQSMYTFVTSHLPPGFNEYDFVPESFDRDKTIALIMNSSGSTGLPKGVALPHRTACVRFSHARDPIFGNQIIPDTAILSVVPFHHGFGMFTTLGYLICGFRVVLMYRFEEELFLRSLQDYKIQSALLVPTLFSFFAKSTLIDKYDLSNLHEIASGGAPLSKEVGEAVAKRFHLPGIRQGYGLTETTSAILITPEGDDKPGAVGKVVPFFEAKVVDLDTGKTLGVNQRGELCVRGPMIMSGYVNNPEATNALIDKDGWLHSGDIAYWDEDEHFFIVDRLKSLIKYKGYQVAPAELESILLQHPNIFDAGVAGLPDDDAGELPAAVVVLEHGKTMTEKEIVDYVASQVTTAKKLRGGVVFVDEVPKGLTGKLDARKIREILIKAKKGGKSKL
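qHTS concentration-response profiling: light output of P. pyralis luciferase with luciferin and 10 uM ATP, imidazole buffer pH 7.2. Read by luminescence after 8-min room-temperature incubation.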
Active calls of the source: *; ! = not confirmed by another sample; [ ] = remark or other dose. Calls follow the shape of the dose curve; as a rule, active = well fitted curve in the direction sought with a large enough effect; inconclusive = small, poorly fitted or top-dose-only effect, or another doubt; inactive = no such curve, though single readings can be large; an effect the other way counts as inactive or inconclusive. Unless noted, % is scaled to controls: 0 for no effect and ±100 for the full control effect; potency is read from the fitted curve at half-maximal effect.

Screening O=C(Nc1ccc2nc(-c3cccs3)[nH]c2c1)c1ccco1 returned p53ts 32C tox inconclusive, p53ts 39C kill 13µM* and FLuc inh 10µM*.
`COc1ccc(-n2cc(-c3ccc4c(c3)OCO4)n(CC(=O)Nc3cccc(C)c3C)c2=O)c(OC)c1` gave p53ts 32C tox -20% and p53ts 39C kill -28%.
`CNC1=C(Cl)C(=O)c2ccncc2C1=O` gave p53ts 32C tox 1.6µM* and p53ts 39C kill 4µM*.
Screening COc1ccc(/C=C/C(=O)Nc2ccccc2C(=O)O)cc1OC returned p53ts 32C tox inconclusive, p53ts 39C kill 13µM* and FLuc inh inconclusive.
`CCCC12CN3CC(CCC)(CN(C1)C3c1c[nH]c3ccccc13)C2=O` (stereo not drawn) gave p53ts 32C tox 23% and p53ts 39C kill 2%.
For COc1cc2c(C)c3c4c(cc(OC)c(OC)c4c2cc1OC)CCN3C the results were p53ts 32C tox -5% and p53ts 39C kill -4%.
COc1ccc(Cn2c(C3CC3)nc3ccc(NC(C)=O)cc3c2=O)cc1 was read as p53ts 32C tox -16%, p53ts 39C kill -5% and FLuc inh 20µM*.
For NCCC(O)C(=O)NC1C[C@@H](N)[C@H](O[C@@H]2OC(CN)C(O)C(O)C2O)C(O)[C@H]1O[C@H]1OC(CO)C(O)C(N)C1O (stereo partly drawn) the results were p53ts 32C tox 1% and p53ts 39C kill 12%.
CC1(C)OC(C(O)(c2cc(F)c(F)c(F)c2)c2cc(F)c(F)c(F)c2)C(C(O)(c2cc(F)c(F)c(F)c2)c2cc(F)c(F)c(F)c2)O1 (stereo not drawn) was read as p53ts 32C tox 24%[9.22 µM] and p53ts 39C kill 10%[9.22 µM].
O=C(Nc1ccon1)c1ccc2c(c1)OCO2 was read as p53ts 32C tox -25%, p53ts 39C kill -28% and FLuc inh -13%.
For COc1cccc2sc(Nc3nc(-c4ccccn4)cs3)nc12 the results were p53ts 32C tox -2%, p53ts 39C kill inconclusive and FLuc inh inconclusive.
Cc1ccc(-c2nc3nc4ccccc4nc3n2Cc2ccco2)cc1 was read as p53ts 32C tox 13µM*, p53ts 39C kill 13µM* and FLuc inh 10µM*.
Oc1ccccc1-c1nc(-c2cccs2)c(-c2cccs2)[nH]1 was read as p53ts 32C tox inconclusive and p53ts 39C kill 25µM*.
`Brc1ccc(-c2nc(-c3ccccc3)no2)o1` gave p53ts 32C tox -6%, p53ts 39C kill -8% and FLuc inh 13µM*.
Screening CCN(Cc1ccccc1)S(=O)(=O)c1cc(C(=O)NCC2CCCCC2)ccc1OC returned p53ts 39C kill 2%.
For O=C(O)/C=C\C(=O)Nc1ccc2c(c1)C(=O)c1cc(F)ccc1-2 the results were p53ts 32C tox -14%[9.22 µM], p53ts 39C kill -7%[9.22 µM] and FLuc inh -5%[11.4 µM].
Cc1cc2sc(C)[n+](CCCOS(=O)(=O)O)c2cc1C was read as p53ts 32C tox 4%[9.22 µM], p53ts 39C kill 5%[9.22 µM] and FLuc inh 1%[11.4 µM].
Screening CN(C)c1ccc(NC(=O)c2cccc(N3C(=O)CCC3=O)c2)cc1 returned p53ts 32C tox inconclusive, p53ts 39C kill inconclusive and FLuc inh 13µM*.
`CCOC(=O)Cc1c(C)nc2cc(-c3ccc(Cl)cc3)[nH]n2c1=O` gave p53ts 32C tox -6%, p53ts 39C kill -1% and FLuc inh -6%.
Screening O=C(CSc1ccc2nnc(-c3ccc(F)cc3)n2n1)N1CCOCC1 returned p53ts 32C tox 9%, p53ts 39C kill 3% and FLuc inh 1%.
Screening Cn1nc(C(=O)Nc2ccccc2C#N)c2c1-c1ccccc1SC2 returned p53ts 32C tox 8% and p53ts 39C kill 24%.
Screening COC(=O)C1C(=O)c2c([nH]c(C(=O)OC3CCCCC3)c2C)CC1C (stereo not drawn) returned p53ts 32C tox -12%, p53ts 39C kill -17% and FLuc inh 1µM*.
For Cc1nnc(NC(=O)c2nc(SCc3ccccc3F)ncc2Cl)s1 the results were p53ts 32C tox 13% and p53ts 39C kill 0%.
COc1cccc(C(c2sc3nc(C)nn3c2O)N2CCN(c3ccccc3F)CC2)c1 (stereo not drawn) was read as p53ts 32C tox -3%, p53ts 39C kill -1% and FLuc inh 1%.
Screening Nc1ccc2ncccc2c1 returned p53ts 32C tox inconclusive, p53ts 39C kill 3.2µM* and FLuc inh -12%.
CCOC(=O)Cc1csc(NC(=O)c2csc3c2CCCC3)n1 was read as p53ts 32C tox -21%, p53ts 39C kill inconclusive and FLuc inh 16µM*.
CN1CCN(CCCN2c3ccccc3Sc3ccc(Cl)cc32)CC1 was read as p53ts 32C tox 16µM*!, p53ts 39C kill 20µM* and FLuc inh 0%[25.5 µM].
For Fc1ccc(Nc2nc(-c3ccoc3)nc3ccccc23)cc1 the results were p53ts 32C tox 18%, p53ts 39C kill 15% and FLuc inh 1%[2.29 µM].
For CN(C)c1ncc2nc(-c3ccc(Cl)cc3)c(=O)n(Cc3cccs3)c2n1 the results were p53ts 32C tox -4%, p53ts 39C kill -12% and FLuc inh 0%[11.4 µM].
For COc1ccc(Cc2ccc3[nH]c(=O)cc(C)c3c2)cc1S(=O)(=O)O the results were p53ts 32C tox 0%[9.22 µM], p53ts 39C kill -4%[9.22 µM] and FLuc inh 4%[11.4 µM].
O=C1C(SCCO)=C(SCCO)C(=O)c2ccccc21 was read as p53ts 32C tox 0.63µM*, p53ts 39C kill 0.79µM* and FLuc inh -1%.
Screening CCCc1nc2ccccc2c(=O)n1/N=C/c1ccc(O)cc1O returned p53ts 32C tox 6%, p53ts 39C kill -5% and FLuc inh 1%.
CCn1nnc2cc(C(=O)Nc3ccc(OC)cc3)ccc21 was read as p53ts 32C tox -11% and p53ts 39C kill -29%.
For Cc1ccc(C2c3c(-c4cc(C)ccc4O)n[nH]c3C(=O)N2Cc2ccco2)cc1 (stereo not drawn) the results were p53ts 32C tox inconclusive and p53ts 39C kill 25µM*.
Screening CCc1cc2cc(C(=O)Nc3ccccc3F)sc2s1 returned p53ts 32C tox -9%, p53ts 39C kill -12% and FLuc inh 5µM*.
Cc1cccc(OCCSc2nc3ccc(NC(=O)COc4ccccc4F)cc3s2)c1 was read as p53ts 32C tox -9% and p53ts 39C kill -1%.
For C[C@@]12CC[C@H]3[C@H](CC=C4C[C@@H](O)CC[C@@]43C)[C@@H]1CC[C@@H]2N(CCO)CCO the results were p53ts 32C tox -1%[9.22 µM], p53ts 39C kill -1%[9.22 µM] and FLuc inh 3%[11.4 µM].
`CCCc1ccc(-c2ccc(C(=O)Oc3ccc(OCC)cc3)cc2)nc1` gave p53ts 32C tox 3% and p53ts 39C kill 5%.
`Cc1ccc(C)c(N2CCN(CCCNC(=O)c3cnn(-c4ccccc4Cl)c3C3CCN(C(=O)OC(C)(C)C)CC3)CC2)c1` gave p53ts 32C tox 2% and p53ts 39C kill 16µM*.
Screening O=C(c1ccc(Cc2nc3ccccc3[nH]2)cc1)N1CCCCC1 returned p53ts 32C tox 1% and p53ts 39C kill 2%.
`CCCCN(CCCC)S(=O)(=O)c1ccc(C(=O)Nc2nnc(CSC)o2)cc1` gave p53ts 32C tox -20%, p53ts 39C kill 16µM* and FLuc inh 3%.
